In ChEMBL document CHEMBL1156829:
Whole data set: some 5,400 compounds, median “IFI” near 2, cut for the highest 2% near 22. The sample as a whole holds a higher share of the highest values than the screen did.

Assay: NOVARTIS: Inhibition Frequency Index (IFI) - the number of HTS assays where a compound showed > 50% inhibition/induction, expressed as a percentage of the number of assays in which the compound was tested.
Format: functional

| SMILES | IFI [%] |
| --- | --- |
| CCN1C=Cc2ccccc2/C1=C\c1ccc2ccccc2[n+]1CC | 23.6 |
| CC[n+]1c(/C=C/C=C2\N(C)c3ccccc3C2(C)C)n(-c2ccccc2)c2ccc(Cl)cc21 | 21.4 |
| CCc1c2ccc(C)n2cc[n+]1CC | 6.02 |
| Cc1cc(Nc2cccc3ccccc23)nc(Nc2cccc3ccccc23)n1 | 0 |
| O=C(N/C(=C/C=C/c1ccccc1)C(=O)N1CCCCC1)c1ccc([N+](=O)[O-])cc1 | 0.685 |
| Cc1ccccc1C=NNc1nc2ccccc2[nH]1 | 0 |
| CCn1c2ccccc2[n+]2c(C)cc(C)nc12 | 7.14 |
| O=C(Nc1cccc(Cl)c1)c1cc2ccccc2cc1O | 9.62 |
| CCc1cccc2c(C#N)cn(CC(=O)Nc3ccc(OC)cc3)c12 | 7.69 |
| CC[n+]1c(C)cc2c([nH]c3ccccc32)c1C | 3.03 |
| Cc1c(C(=O)NCCN2CCCC2)cnn1-c1ncc2c(n1)-c1ccccc1SC2 | 2.59 |
| CCCCOc1cccc(C(=O)N(Cc2cccs2)c2ccc(OC)cc2)c1 | 0 |
| CCN1/C(=C/C=C/c2sc3ccccc3[n+]2CC)Sc2ccccc21 | 21.7 |
| O=C(Nc1c2ccccc2nc2ccccc12)c1cc(Cl)ccc1O | 3.03 |
| CCN1C(=Cc2ccc3ccccc3[n+]2CC)C=Cc2sc3ccccc3c21 | 31.4 |
| COc1ccccc1NC1=CC(=NS(=O)(=O)c2ccc(F)cc2)c2ccccc2C1=O | 15.4 |
| COc1ccc(-c2nc3cc(Cc4ccc5[nH]c(-c6ccc(OC)cc6)nc5c4)ccc3[nH]2)cc1 | 25.7 |

| SMILES | IFI [%] |
| --- | --- |
| COc1ccc(Nc2nc(NN=Cc3cccc([N+](=O)[O-])c3OC)nc(Nc3ccc([N+](=O)[O-])cc3)n2)cc1 | 6.49 |
| CC[n+]1c(/C=C2\Sc3oc4ccccc4c3N2C)ccc2cc(C)ccc21 | 26.1 |
| Nc1ccc(-c2nc3cc(Oc4ccc(Oc5ccc6[nH]c(-c7ccc(N)cc7)nc6c5)cc4)ccc3[nH]2)cc1 | 5.8 |
| COc1ccc(S(=O)(=O)N=C2C=C(Nc3ccccc3OC)C(=O)c3ccccc32)cc1 | 23.1 |
| COc1ccc2c(c1)c(C)cc[n+]2Cc1ccccc1 | 6.3 |
| OC1(c2ccc(Br)cc2)CCN(C2CCN(Cc3ccccc3)CC2)CC1 | 1.57 |
| CC(c1nc2ccccc2c(=O)n1C)N1CCN(C(=O)C(C)(C)C)CC1 (centres undefined) | 0 |
| CCOc1ccc(NC(=O)C2c3ccccc3C(=O)N(CC(C)C)C2c2cccs2)cc1 (centres undefined) | 6.25 |
| Cc1ccn2c(NC(C)(C)CC(C)(C)C)c(-c3ccccc3OC(=O)c3ccc(C)c([N+](=O)[O-])c3)nc2c1 | 3.74 |
| O=C(NC1CC1)C1CCN(c2cccc3c2C(=O)N(C2CCCCCCC2)C3=O)CC1 | 5.94 |
| Cc1ccc(C(=O)C(C)[n+]2ccc(N(C)C)cc2)cc1 (centres undefined) | 0 |
| Cc1cccc(C)c1NC(=O)N1CCN(C(=O)c2nc(-c3ccccc3)nc(C)c2C(=O)OC(C)C)CC1C (centres undefined) | 2.8 |
| CC[n+]1c(C=CN(C)C)sc2ccccc21 | 4.62 |
| O=c1cc(NC2CCN(CCCc3ccccc3)CC2)c2cc(Cl)ccc2o1 | 0 |
| CC(C)C[C@@H](NC(=O)[C@H](C)NC(=O)CNC(=O)[C@@H](NC=O)C(C)C)C(=O)N[C@@H](C)C(=O)N[C@@H](C(=O)N[C@H](C(=O)N[C@@H](C(=O)N[C@@H](Cc1c[nH]c2ccccc12)C(=O)N[C@H](CC(C)C)C(=O)N[C@@H](Cc1c[nH]c2ccccc12)C(=O)N[C@H](CC(C)C)C(=O)N[C@@H](Cc1c[nH]c2ccccc12)C(=O)N[C@H](CC(C)C)C(=O)N[C@@H](Cc1c[nH]c2ccccc12)C(=O)NCCO)C(C)C)C(C)C)C(C)C | 27.6 |
| COc1cc2nc(N3CCN(c4nc(N)c5cc(OC)c(OC)cc5n4)CC3)nc(N)c2cc1OC | 23.1 |
| CCC(c1nc2ccccc2c(=O)n1CCOC)N1CCNCC1 (centres undefined) | 3.31 |
